Measured values: PubChem BioAssay (Tox21)
Inconclusive results are not listed. Calls of active or inactive are those of the source. Unless noted, the call rests on the fitted dose curve; in most records, active means well fitted curve in the direction sought with a large enough effect in the repeat runs; inconclusive means weak or mixed curves; inactive means no such curve, though single readings can be large; an effect the other way counts as inactive or inconclusive.

Key:
[1] = A CellTox Green Cytotoxicity Assay to monitor cytotoxicity in HepG2 cells - 16 hour (AID 1224876); further: nearly all actives have a fitted effect of over 45% in size
Procedure, shortened: (§1)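 HepG2 cells, 600/well, preincubated 5 h with CellTox Green dye, then exposed to Tox21 compounds in DMSO at 37 C for up to 40 h. Dead-cell DNA fluorescence read at the indicated time point.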

[2] = qHTS RealTime-Glo MT Cell Viability Assay in HepG2 cells - 32 hour (AID 1224877); further: nearly all actives have a fitted effect of over 55% in size
Procedure, shortened: (§2)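 HepG2 suspension premixed with RealTime-Glo reagents is plated at 600 cells per well and left 5 h at 37 C/5% CO2. Compounds in DMSO then go in, and bioluminescence reflecting viable cell number is recorded over 40 h.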

[3] = A CellTox Green Cytotoxicity Assay to monitor cytotoxicity in HepG2 cells - 24 hour (AID 1224878); further: nearly all actives have a fitted effect of over 45% in size
Procedure, shortened: as §1

[4] = A CellTox Green Cytotoxicity Assay to monitor cytotoxicity in HepG2 cells - 40 hour (AID 1224879); further: nearly all actives have a fitted effect of over 40% in size
Procedure, shortened: as §1

[5] = qHTS RealTime-Glo MT Cell Viability Assay in HEK293 cells - 0 hour (AID 1224880); further: top concentration of the series differs between compounds; nearly all actives have a fitted effect of over 45% in size
Procedure, shortened: (§3)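 600 cells/well were plated with the nonlytic NanoLuc/prosubstrate reagent, pre-incubated 5 h, then given 23 nL of compound in DMSO. Incubation at 37 C for 40 h, with luminescence from viable-cell-reduced substrate read repeatedly from 0 h.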

[6] = A CellTox Green Cytotoxicity Assay to monitor cytotoxicity in HEK293 cells - 32 hour (AID 1224881); further: nearly all actives have a fitted effect of over 40% in size
Procedure, shortened: (§4)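 HEK293 cells, 600/well, were preincubated 5 hours and then exposed to compounds at 37 C for up to 40 hours. A cell-impermeant cyanine dye staining dead-cell DNA was read by fluorescence at 0, 8, 16, 24, 32 and 40 h time points.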

[7] = A CellTox Green Cytotoxicity Assay to monitor cytotoxicity in HepG2 cells - 0 hour (AID 1224882); further: nearly all actives have a fitted effect of over 35% in size
Procedure, shortened: as §1

[8] = A CellTox Green Cytotoxicity Assay to monitor cytotoxicity in HEK293 cells - 8 hour (AID 1224884); further: nearly all actives have a fitted effect of over 35% in size
Procedure, shortened: as §4

[9] = qHTS RealTime-Glo MT Cell Viability Assay in HepG2 cells - 16 hour (AID 1224885); further: nearly all actives have a fitted effect of over 50% in size
Procedure, shortened: as §2

[10] = qHTS RealTime-Glo MT Cell Viability Assay in HEK293 cells - 24 hour (AID 1224886); further: top concentration of the series differs between compounds; nearly all actives have a fitted effect of over 50% in size
Procedure, shortened: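 Reads taken at 0, 8, 16, 24, 32 and 40 h from the same wells. HEK293 cells (600/well) carried RealTime-Glo reagents from seeding, with compound added after a 5 h settle at 37 C.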

[11] = qHTS RealTime-Glo MT Cell Viability Assay in HEK293 cells - 8 hour (AID 1224887); further: top concentration of the series differs between compounds; nearly all actives have a fitted effect of over 50% in size
Procedure, shortened: as §3

[12] = A CellTox Green Cytotoxicity Assay to monitor cytotoxicity in HEK293 cells - 16 hour (AID 1224888); further: nearly all actives have a fitted effect of over 35% in size
Procedure, shortened: as §4

[13] = qHTS RealTime-Glo MT Cell Viability Assay in HepG2 cells - 0 hour (AID 1224889); further: nearly all actives have a fitted effect of over 50% in size
Procedure, shortened: as §2

[14] = A CellTox Green Cytotoxicity Assay to monitor cytotoxicity in HepG2 cells - 8 hour (AID 1224890); further: nearly all actives have a fitted effect of over 45% in size
Procedure, shortened: as §1

[15] = qHTS assay to identify small molecule antagonists of the estrogen receptor alpha (ER-alpha) signaling pathway using the BG1 cell line in the presence of 0.1 nM 17-beta-estradiol - cell viability counter screen (AID 1259241); further: nearly all actives have a fitted effect of over 40% in size
Procedure, shortened: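 Cytotoxicity counter-screen: live-cell protease activity measured by fluorescence (30 min reagent step) in the same wells. Cells were VM7Luc4E2 with endogenous ER-alpha and ERE-driven luciferase, treated 22 hr at 37C alongside 0.1 nM 17beta-estradiol final.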

[16] = qHTS assay to identify small molecule antagonists of the androgen receptor (AR) signaling pathway using the MDA cell line in the presence of 0.5 nM R1881 - cell viability counter screen (AID 1259242); further: nearly all actives have a fitted effect of over 45% in size
Procedure, shortened: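 MDA-kb2 cells (MMTV-luciferase, AR/GR responsive) were treated with compounds plus 0.5 nM R1881 (final) for 16 hr at 37C, 0% CO2. Viability was then read in the same wells as live-cell protease fluorescence (CellTiter-Fluor, 30 min).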

[17] = A CellTox Green Cytotoxicity Assay to monitor cytotoxicity in HepG2 cells - 32 hour (AID 1224883); further: nearly all actives have a fitted effect of over 50% in size
Procedure, shortened: as §1

[18] = biological target: Estrogen receptor (Homo sapiens) (UniProt P03372); assay: qHTS assay to identify small molecule antagonists of the estrogen receptor alpha (ER-alpha) signaling pathway using the BG1 cell line in the presence of 0.1 nM 17-beta-estradiol (AID 1259244); further: nearly all actives have a fitted effect of over 50% in size
Chain of Estrogen receptor (Homo sapiens) (P03372 whole entry, looked up): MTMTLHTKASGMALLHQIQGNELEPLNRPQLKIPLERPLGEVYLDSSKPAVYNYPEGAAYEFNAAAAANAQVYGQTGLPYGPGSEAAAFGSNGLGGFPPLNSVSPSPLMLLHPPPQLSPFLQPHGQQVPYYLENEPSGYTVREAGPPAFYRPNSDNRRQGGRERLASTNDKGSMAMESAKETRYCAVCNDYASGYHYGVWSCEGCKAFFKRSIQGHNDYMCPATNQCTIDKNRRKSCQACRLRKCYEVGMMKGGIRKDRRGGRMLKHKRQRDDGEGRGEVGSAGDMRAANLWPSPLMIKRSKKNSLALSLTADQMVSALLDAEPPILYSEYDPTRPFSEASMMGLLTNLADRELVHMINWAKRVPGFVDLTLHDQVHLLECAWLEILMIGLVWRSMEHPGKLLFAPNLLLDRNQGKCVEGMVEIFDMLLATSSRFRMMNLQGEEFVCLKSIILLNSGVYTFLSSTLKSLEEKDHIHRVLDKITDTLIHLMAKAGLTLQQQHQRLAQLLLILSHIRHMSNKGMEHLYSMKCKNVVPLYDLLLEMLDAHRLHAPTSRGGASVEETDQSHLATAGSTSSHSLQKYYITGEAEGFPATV
Procedure, shortened: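 VM7Luc4E2 cells (endogenous full-length ER-alpha, 4×ERE-luciferase), kept 5 days in phenol red-free, charcoal-stripped FBS medium; 4,000 cells/well. Compounds added with 0.1 nM (final) 17beta-estradiol, 22 hr at 37C; luminescence read with ONE-Glo after 30 min.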

[19] = qHTS assay to identify small molecule phospholipidosis (PLD) inducers (AID 1259344; active means well fitted curve in the direction sought with a large enough effect; an effect the other way counts as inactive or inconclusive)
Procedure, shortened: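 Phospholipidosis is scored by imaging LipidTOX-stained pits in HepG2 cells exposed to compound for 24 h at 37 C; pit counts and integrated intensities per well and per cell serve as outputs.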

[20] = biological target: Androgen receptor (Homo sapiens) (UniProt P10275); assay: qHTS assay to identify small molecule antagonists of the androgen receptor (AR) signaling pathway using the MDA cell line in the presence of 0.5 nM R1881 (AID 1259243); further: nearly all actives have a fitted effect of over 50% in size
Chain of Androgen receptor (Homo sapiens) (P10275 whole entry, looked up): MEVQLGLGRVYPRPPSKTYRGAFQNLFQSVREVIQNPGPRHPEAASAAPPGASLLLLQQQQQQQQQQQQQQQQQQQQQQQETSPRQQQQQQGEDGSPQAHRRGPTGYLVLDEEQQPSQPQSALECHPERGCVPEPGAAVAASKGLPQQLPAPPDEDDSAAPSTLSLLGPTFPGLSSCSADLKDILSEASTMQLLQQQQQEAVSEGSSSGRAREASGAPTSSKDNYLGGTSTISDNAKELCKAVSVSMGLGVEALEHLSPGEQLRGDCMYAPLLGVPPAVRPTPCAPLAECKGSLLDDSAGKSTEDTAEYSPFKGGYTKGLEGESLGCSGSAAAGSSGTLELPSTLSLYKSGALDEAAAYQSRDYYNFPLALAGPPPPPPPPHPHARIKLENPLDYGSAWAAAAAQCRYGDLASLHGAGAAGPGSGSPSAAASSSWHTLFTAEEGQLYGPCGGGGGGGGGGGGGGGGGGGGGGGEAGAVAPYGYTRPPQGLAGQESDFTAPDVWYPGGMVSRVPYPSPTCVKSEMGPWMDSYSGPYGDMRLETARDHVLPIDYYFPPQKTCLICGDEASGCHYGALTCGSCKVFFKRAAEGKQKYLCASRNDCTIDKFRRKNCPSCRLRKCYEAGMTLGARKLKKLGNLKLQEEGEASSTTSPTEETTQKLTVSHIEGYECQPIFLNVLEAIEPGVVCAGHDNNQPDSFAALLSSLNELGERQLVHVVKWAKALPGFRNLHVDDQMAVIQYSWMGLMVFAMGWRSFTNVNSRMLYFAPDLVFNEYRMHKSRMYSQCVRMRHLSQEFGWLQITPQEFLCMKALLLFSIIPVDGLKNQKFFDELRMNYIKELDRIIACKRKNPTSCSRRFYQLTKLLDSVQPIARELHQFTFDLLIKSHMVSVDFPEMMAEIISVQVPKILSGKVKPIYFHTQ
Procedure, shortened: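 MDA-kb2 cells (MMTV-luciferase, responsive to AR and GR) at 3,000/well, rested 5 h at 37C, 0% CO2, then given compounds plus 0.5 nM R1881 (final) for 16 hr. Luciferase read with ONE-Glo after 30 min at room temperature.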

Measured: Potency

O=Cc1cc2ccccc2o1
not listed: [17] | [18] | [19] | [20]
inactive: all other assays above

CC(C)(C)NC[C@H](O)COc1cccc2c1CCCC2=O
not listed: [8] | [11] | [12] | [20]
inactive: all other assays above

CCO
not listed: [17] | [19]
inactive: all other assays above

CC1(C)[C@H]2CC[C@](C)(C2)[C@H]1O
not listed: [8] | [13] | [19] | [20]
inactive: all other assays above
